Data taken from PubChem BioAssay AID651800 (The Scripps Research Institute Molecular Screening Center, 2012).
The whole screen tested about 360,000 compounds, of which about 1,300 (0.36%) were called active. The full list was thinned out, with actives kept by preference. Values without a mark were called inactive. Rule as the data show it: active = inhibition above about 19%; inactive = the rest.

Tested on: T-cell receptor (TCR)
Experiment: small molecules blocking TCR binding to CD3 – biochemical, fluorescence, TAMRA-labeled TCR probe, primary screen (AID 651800);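 also: recombinant mutant TCR 2C K166C tagged with TAMRA read by polarization; 0% = receptor in buffer alone and 100% = receptor with positive control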
Details: at 9.4 µM, hits give high values

Compound | inhibition
COC(=O)[C@]12C[C@H](CC(=O)NCc3ccccc3)C(=O)N(CCC3=CCCCC3)C1=C[C@H](C(C)(C)C)O[C@@H]2C | -4.03%
CC(C)[C@@H](C)/C=C/[C@@H](C)[C@H]1CC[C@@H]2[C@]1(C)CCC1[C@]23C=C[C@]2(C[C@@H](O)CC[C@]12C)N(c1ccc([N+](=O)[O-])cn1)O3 (stereo partly drawn) | 0.39%
COC(=O)C1=C(C)N(Cc2ccc(C(F)(F)F)cc2)C(=NCc2ccc(C(F)(F)F)cc2)NC1c1cccc(Cl)c1 (stereo not drawn) | 1.76%
Cc1[nH]c2ccccc2c1CC(=O)Nc1ccc(Nc2cccnc2)c(-c2cccc(Cl)c2)c1 | 7.27%
Cc1ccc(N)cc1CN1CCN(c2ncc(Cc3ccccc3)cn2)CC1 | 3.41%
CCOc1cc(/C=N/NC(=O)c2cccc(S(=O)(=O)N3CCOCC3)c2)ccc1OCC(=O)N(C)C | -6.38%
Cc1ccccc1C(=O)N[C@H](C(=O)N1CCC[C@H]1C(=O)NCc1ccccc1)C(C)C | 2.94%
COc1cccc(NC(=O)N(C)C[C@@H]2OCc3cn(nn3)CCCC(=O)N([C@@H](C)CO)C[C@H]2C)c1 | -4.37%
Cc1ccc(C(=O)N/C(=C\c2cccs2)C(=O)NCCc2ccccn2)cc1C | 2.48%
C=C1c2c(Cl)ccc(O)c2C(O)=C2C(=O)[C@]3(O)C(O)=C(C(N)=O)C(=O)[C@@H](N(C)C)[C@@H]3[C@@H](O)C12 (stereo partly drawn) | 33.5% (active)
NC1=CC(=O)C(=O)c2cccnc21 | 23.6% (active)
CCOC(=O)CNC(=O)N(C)[C@H]1C[C@H]2c3[nH]c4c(-c5ccc6c(c5)OCO6)cccc4c3CCN2C(=O)[C@H]1[C@H](C)O | -3.41%
COC(=O)[C@]12C[C@H](CC(=O)NCc3ccc(C)o3)C(=O)N(CCC3=CCCCC3)C1=C[C@H](C(C)(C)C)O[C@@H]2C | -1.26%
CSc1ccc(/C=N/NC(=O)c2cccc(Cl)c2)cc1 | -1.56%
COc1ccc(C(=O)NCCSc2ccccc2C)cc1 | -0.19%
COC(=O)[C@]12C[C@H](CC(=O)NCc3ccc(OC)c(OC)c3)C(=O)N(Cc3ccccc3)C1=C[C@H](C(C)C)O[C@@H]2C1CC1 | 1.22%
Cc1ccc2nc(-c3ccc(CN4CCC(n5cc(-c6ccccc6)[nH]c5=O)CC4)cc3)c(-c3ccccc3)nc2c1 | 5.23%
Oc1ccc(N=Cc2sc3ccccc3c2Cl)cc1 | 89.3% (active)
O=C(N[C@H](Cc1ccccc1)C(=O)N1CCCN(Cc2cccs2)CC1)[C@H]1O[C@@H](n2ccc(=O)[nH]c2=O)[C@H](O)[C@@H]1O | -1.23%
Cc1nn(C)cc1N1C(=O)c2cccc3c(N)ccc(c23)C1=O | 38% (active)
CN(C)[C@@H]1C(=O)C(C(N)=O)=C(O)[C@@]2(O)C(=O)C3=C(O)c4c(O)ccc(Cl)c4[C@@H](O)[C@H]3C[C@@H]12 | 21.1% (active)
COc1ccc(NC(=O)N(C)C[C@@H]2OCCCC[C@@H](C)Oc3ccc(NC(=O)NC4CCCCC4)cc3C(=O)N([C@H](C)CO)C[C@@H]2C)cc1 | 4.84%
CCN(CC)c1ccc(C(=O)N/N=C(\C)c2cccc(OC)c2)cc1 | 6.48%
